Results reported in PubChem BioAssay AID1159580 (chemical genetic matrix, 2015).
The whole screen tested about 5,500 compounds, of which about 2,000 (36%) were called active. About 18% were inconclusive and are not listed. No stated cut-off is given here; in the data, active means normalized growth mostly below about 0.91 (no sharp cut-off); inconclusive means no clear call, values can overlap the other calls; inactive means mostly above about 0.92. This is one part of the list.

Assay: chemical genetic growth profiling, strain panel (AID 1159580);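 further: tested at 20 µM; growth read once vehicle control cultures reached saturation at 30 °C; 1 = growth at the plate median or of vehicle wells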
Details: growth OD

Measured: normalized growth

O=C(Cn1ccnc1[N+](=O)[O-])NCCO
inactive: S. cerevisiae deletion strains, locus YJR075W, strain HOC1, stronger effect = lower value 1 | S. cerevisiae deletion strains, locus YKL009W, strain mrt4, stronger effect = lower value 1.03 | S. cerevisiae deletion strains, locus YKL068W, stronger effect = lower value 1.02 | S. cerevisiae deletion strains, locus YKL085W, strain MDH1 (second series), stronger effect = lower value 1.03 | S. cerevisiae deletion strains, locus YKL085W, strain MDH1, stronger effect = lower value 1.03 | S. cerevisiae deletion strains, locus YKL160W, strain elf1, stronger effect = lower value 1.02 | S. cerevisiae deletion strains, locus YKL190W, strain CNB1, stronger effect = lower value 1.01 | S. cerevisiae deletion strains, locus YKR001C, strain vps1, stronger effect = lower value 1.01 | S. cerevisiae deletion strains, locus YKR026C, strain gcn3, stronger effect = lower value 1.01 | S. cerevisiae deletion strains, locus YKR091W, strain srl3, stronger effect = lower value 1.01 | S. cerevisiae deletion strains, locus YLL001W, strain dnm1, stronger effect = lower value 1.01 | S. cerevisiae deletion strains, locus YLL026W, stronger effect = lower value 1.01 | S. cerevisiae deletion strains, locus YLL041C, strain sdh2, stronger effect = lower value 1.01 | S. cerevisiae deletion strains, locus YLR027C, strain aat2, stronger effect = lower value 1.01 | S. cerevisiae deletion strains, locus YLR039C, strain RIC1, stronger effect = lower value 1.08 | S. cerevisiae deletion strains, locus YLR058C, strain SHM2, stronger effect = lower value 1.01 | S. cerevisiae deletion strains, locus YLR102C, strain apc9, stronger effect = lower value 1.01 | S. cerevisiae deletion strains, locus YLR113W, strain HOG1, stronger effect = lower value 0.988 | S. cerevisiae deletion strains, locus YLR221C, strain rsa3, stronger effect = lower value 1.02 | S. cerevisiae deletion strains, locus YLR258W, strain gsy2, stronger effect = lower value 1.02 | S. cerevisiae deletion strains, locus YLR262C, strain YPT6 (second series), stronger effect = lower value 1.02 | S. cerevisiae deletion strains, locus YLR262C, strain YPT6, stronger effect = lower value 1.07 | S. cerevisiae deletion strains, locus YLR268W, strain sec22, stronger effect = lower value 0.981 | S. cerevisiae deletion strains, locus YLR320W, strain mms22, stronger effect = lower value 1.03 | S. cerevisiae deletion strains, locus YLR330W, strain CHS5, stronger effect = lower value 1 | S. cerevisiae deletion strains, locus YLR342W, strain FKS1 (second series), stronger effect = lower value 1.08 | S. cerevisiae deletion strains, locus YLR342W, strain FKS1, stronger effect = lower value 1.02 | S. cerevisiae deletion strains, locus YLR357W, strain rsc2, stronger effect = lower value 1.01 | S. cerevisiae deletion strains, locus YLR370C, strain arc18, stronger effect = lower value 1.02 | S. cerevisiae deletion strains, locus YLR371W, strain rom2, stronger effect = lower value 1.01 | S. cerevisiae deletion strains, locus YLR384C, strain iki3, stronger effect = lower value 1.03 | S. cerevisiae deletion strains, locus YLR418C, strain cdc73, stronger effect = lower value 0.95 | S. cerevisiae deletion strains, locus YML016C, strain PPZ1, stronger effect = lower value 1 | S. cerevisiae deletion strains, locus YML032C, strain rad52, stronger effect = lower value 1.02 | S. cerevisiae deletion strains, locus YML120C, strain ndi1, stronger effect = lower value 1 | S. cerevisiae deletion strains, locus YML124C, strain tub3, stronger effect = lower value 1 | S. cerevisiae deletion strains, locus YMR058W, strain fet3, stronger effect = lower value 1.01 | S. cerevisiae deletion strains, locus YMR078C, strain ctf18, stronger effect = lower value 1.01 | S. cerevisiae deletion strains, locus YMR125W, strain sto1, stronger effect = lower value 1.02 | S. cerevisiae deletion strains, locus YMR129W, stronger effect = lower value 1.02 | S. cerevisiae deletion strains, locus YMR205C, strain PFK2, stronger effect = lower value 1.03 | S. cerevisiae deletion strains, locus YMR223W, strain ubp8, stronger effect = lower value 1.02 | S. cerevisiae deletion strains, locus YMR231W, strain pep5, stronger effect = lower value 1.02 | S. cerevisiae deletion strains, locus YMR263W, strain SAP30, stronger effect = lower value 0.993 | S. cerevisiae deletion strains, locus YMR307W, strain GAS1, stronger effect = lower value 1.04 | S. cerevisiae deletion strains, locus YNL067W, strain RPL9B, stronger effect = lower value 0.988 | S. cerevisiae deletion strains, locus YNL071W, strain lat1, stronger effect = lower value 1 | S. cerevisiae deletion strains, locus YNL128W, strain TEP1, stronger effect = lower value 0.991 | S. cerevisiae deletion strains, locus YNL153C, strain GIM3, stronger effect = lower value 0.97 | S. cerevisiae deletion strains, locus YNL183C, strain NPR1, stronger effect = lower value 0.955 | S. cerevisiae deletion strains, locus YNL209W, strain ssb2, stronger effect = lower value 1.02 | S. cerevisiae deletion strains, locus YNL233W, strain BNI4, stronger effect = lower value 1 | S. cerevisiae deletion strains, locus YNL248C, strain rpa49, stronger effect = lower value 1.01 | S. cerevisiae deletion strains, locus YNL250W, strain rad50, stronger effect = lower value 0.99 | S. cerevisiae deletion strains, locus YNL271C, strain bni1, stronger effect = lower value 0.999 | S. cerevisiae deletion strains, locus YNL298W, strain CLA4, stronger effect = lower value 1.01 | S. cerevisiae deletion strains, locus YNL307C, strain MCK1, stronger effect = lower value 1.03 | S. cerevisiae deletion strains, locus YNL322C, strain KRE1 (second series), stronger effect = lower value 1.02 | S. cerevisiae deletion strains, locus YNL322C, strain KRE1, stronger effect = lower value 1.01 | S. cerevisiae deletion strains, locus YNR049C, strain mso1, stronger effect = lower value 1.01 | S. cerevisiae deletion strains, locus YNR052C, strain pop2, stronger effect = lower value 1.01 | S. cerevisiae deletion strains, locus YOL006C, strain TOP1, stronger effect = lower value 1.06 | S. cerevisiae deletion strains, locus YOL012C, strain htz1 0.906 | S. cerevisiae deletion strains, locus YOL147C, strain pex11, stronger effect = lower value 1.01 | S. cerevisiae deletion strains, locus YOR001W, strain rrp6, stronger effect = lower value 1.02 | S. cerevisiae deletion strains, locus YOR061W, strain CKA2, stronger effect = lower value 1 | S. cerevisiae deletion strains, locus YOR069W, strain VPS5, stronger effect = lower value 1.01 | S. cerevisiae deletion strains, locus YOR070C, strain gyp1, stronger effect = lower value 1.03 | S. cerevisiae deletion strains, locus YOR080W, strain dia2, stronger effect = lower value 1.01 | S. cerevisiae deletion strains, locus YOR083W, strain WHI5, stronger effect = lower value 1.02 | S. cerevisiae deletion strains, locus YOR106W, strain vam3, stronger effect = lower value 1.02 | S. cerevisiae deletion strains, locus YOR136W, strain idh2, stronger effect = lower value 1.01 | S. cerevisiae deletion strains, locus YOR144C, strain elg1, stronger effect = lower value 1.01 | S. cerevisiae deletion strains, locus YOR184W, strain ser1, stronger effect = lower value 1.05 | S. cerevisiae deletion strains, locus YOR231W, strain MKK1, stronger effect = lower value 0.986 | S. cerevisiae deletion strains, locus YOR265W, strain rbl2, stronger effect = lower value 1.03 | S. cerevisiae deletion strains, locus YOR270C, strain vph1, stronger effect = lower value 1.03 | S. cerevisiae deletion strains, locus YOR290C, strain snf2, stronger effect = lower value 1.01 | S. cerevisiae deletion strains, locus YOR316C, strain cot1, stronger effect = lower value 1 | S. cerevisiae deletion strains, locus YPL051W, strain arl3, stronger effect = lower value 1.02 | S. cerevisiae deletion strains, locus YPL055C, strain LGE1, stronger effect = lower value 0.955 | S. cerevisiae deletion strains, locus YPL078C, strain atp4, stronger effect = lower value 1.01 | S. cerevisiae deletion strains, locus YPL106C, strain sse1, stronger effect = lower value 1.02 | S. cerevisiae deletion strains, locus YPL240C, strain hsp82, stronger effect = lower value 1.01 | S. cerevisiae deletion strains, locus YPL241C, strain CIN2, stronger effect = lower value 1.01 | S. cerevisiae deletion strains, locus YPL256C, strain CLN2, stronger effect = lower value 0.977 | S. cerevisiae deletion strains, locus YPR119W, strain clb2, stronger effect = lower value 1.01 | S. cerevisiae deletion strains, locus YPR141C, strain kar3, stronger effect = lower value 1.01 | S. cerevisiae deletion strains, locus YPR163C, strain tif3, stronger effect = lower value 1.01 | S. cerevisiae deletion strains, locus YPR167C, strain met16, stronger effect = lower value 1.02 | S. cerevisiae deletion strains, strain wtn01, stronger effect = lower value 1 | S. cerevisiae strains, strain wild type, stronger effect = lower value 1.01
